Screening data: PubChem, several laboratories
Peg3 promoter = Peg3 promoter-driven luciferase inhibitors, primary screen, cell-based, HeLa, luciferase luminescence; HeLa PEG-Prom luciferase reporter, overnight; inhibition, % at 20 µM; hit rate 1.7% among 360,000;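 active = inhibition of at least 50% at 20 µM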
MITF TRPM1 inh = inhibitors of MITF-dependent TRPM1 promoter reporter, primary screen, cell-based, SK-MEL-5, single point, luciferase; SK-MEL-5 TRPM1 promoter luciferase, 24 h; inhibition, % at 12.5 µM; hit rate 0.83% among 330,000;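 active = mean inhibition across replicates of 60% or more, whatever share of single replicates reaches that level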
Shn3 inh set2 = reduction of Shn3 3'UTR firefly luciferase signal, primary screen, Schnurri-3 inhibitor project, cell-based, Clone20 osteoblasts, set 2; Clone20 osteoblast Shn3 3'UTR firefly luciferase, 24 h; inhibition, % at 12.5 µM; hit rate 0.52% among 360,000;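 active = mean inhibition of at least 75% with every replicate also reaching 75%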
EBV LMP1 NFkB = EBV LMP1-driven NF-kappaB luciferase reporter inhibitors, primary screen, cell-based, luminescence, single point | inhibition, % at 12.5 µM | AID 504558, 2011 | LMP1-induced NF-kappaB luciferase reporter cells | hit rate 0.69% among 350,000; in the data active = inhibition above about 41%
TROY NFkB inh = inhibitors of TROY-driven NF-kB signaling, primary screen, Q293 LMP1-TROYcd cells, NF-kB luciferase, uHTS; Q293 LMP1-TROYcd NF-kB luciferase reporter, 4 h; inhibition, % at 10 µM; hit rate 0.98% among 360,000; AID 1347056, 2019;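 active = compounds whose plate-normalised and pattern-corrected inhibition of the luciferase reporter signal at the single screening dose is 50% or more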
TWEAK-Fn14 inh = inhibitors of TWEAK-Fn14 signaling, primary screen, luciferase reporter cells, uHTS. AID 1159606, 2016. inhibition, % at 10 µM. hit rate 2% among 360,000. TWEAK-stimulated Fn14 reporter cells, luciferase luminescence, 8 h; in the data active = inhibition above about 50%
Each line names hits and unclear results; the compound was inactive in the other large screens. Most compounds without a hit are left out; they make up all but 4.1% or so of the library.

Brc1ccc(C2=Nn3cnnc3SC2)cc1	none
CCC1(OC(=O)CN(C)C)C(=O)OCc2c1cc1n(c2=O)Cc2cc3c(N)cccc3nc2-1 (centres undefined)	MITF TRPM1 inh 66.7, EBV LMP1 NFkB 76.2
CN(C)CCCN(C(=O)CCOc1ccccc1)c1nc2ccc(F)cc2s1	Peg3 promoter 71.8, TWEAK-Fn14 inh 60.8
C=CCn1c(SCC(=O)N2CC(=O)Nc3ccccc32)nc2scc(-c3cccs3)c2c1=O	TWEAK-Fn14 inh 52
COc1cc(OC)cc(C(=O)NC(C(=O)Nc2ccc3c(c2)OCCO3)C(C)C)c1 (centres undefined)	TROY NFkB inh 51.8, TWEAK-Fn14 inh 55.7
CC(=O)Nc1cccc(-c2cn3ccccc3n2)c1	none
O=C(CCCN1C(=O)/C(=C/c2cccc(Br)c2)SC1=S)Nc1ccccn1	Peg3 promoter 62
O=C(Nc1ccc(N2CCOCC2)c(S(=O)(=O)Nc2ccccc2Cl)c1)c1ccc(F)cc1	none
c1ccc(Cn2c(-c3ccco3)nc3nc4ccccc4nc32)cc1	none
O=C(NC1=C(Nc2ccc(Cl)cc2)C(=O)c2ccccc2C1=O)c1ccccc1	MITF TRPM1 inh 72.1
CCOC(=O)c1c(C)n(-c2ccc(C)cc2)c2ccc(OCC(O)CN3CCN(C)CC3)cc12 (centres undefined)	Peg3 promoter 78.5
N#CC(c1ccc(O)cc1)c1ncc(C(F)(F)F)cc1Cl (centres undefined)	none
CCN(C(=O)CSc1ncccn1)C1CCS(=O)(=O)C1 (centres undefined)	none
Cc1ccc(Cn2c(C(C)Nc3nc(-c4ccc(F)cc4)cs3)nc3cc(Cl)c(Cl)cc32)cc1 (centres undefined)	TWEAK-Fn14 inh 52
COc1ccc(CCNC(=O)c2cc3c(=O)n4cccc(C)c4nc3n(CCCN3CCOCC3)c2=N)cc1	Peg3 promoter 57, MITF TRPM1 inh 73
CCOC(=O)c1[nH]c(C)c(C(=O)OCc2ccccc2F)c1C	none
CSc1nc(Nc2ccc(Cl)cc2)c(C#N)c(=O)[nH]1	Peg3 promoter 53
CCN(CC)S(=O)(=O)c1cc(OC)ccc1N=Nc1ccc(O)c2ncccc12	MITF TRPM1 inh 70.6, Shn3 inh set2 90.5
Cc1ccnc2c1ccc1c(C)ccnc12	MITF TRPM1 inh 77, Shn3 inh set2 90, EBV LMP1 NFkB 84
O=C(Nc1nc(-c2cccs2)cs1)c1ccc([N+](=O)[O-])o1	MITF TRPM1 inh 86
O=c1oc2ccccc2cc1-c1nc2c(s1)CCCC2	TROY NFkB inh 66, TWEAK-Fn14 inh 84
CC1CCCCC1NC(=O)c1cccc(NC2=NC3CS(=O)(=O)CC3S2)c1 (centres undefined)	none (no result: MITF TRPM1 inh)
Cc1cc(C)c(C(=O)/C=C/C=C/c2ccccc2)c(=O)[nH]1	none
c1ccc(CNc2nc(NCc3ccccc3)c3sccc3n2)cc1	TROY NFkB inh 58 (no result: MITF TRPM1 inh, EBV LMP1 NFkB)
Cc1cc(C)n2nc(C(=O)OCC(=O)Nc3ccc(C)c(S(=O)(=O)N4CCOCC4)c3)nc2n1	none
O=C(NCc1ccc(Cl)cc1Cl)Nc1nc([C@@H]2O[C@H](CO)[C@@H](O)[C@H](O)[C@H]2O)cs1	none (no result: MITF TRPM1 inh, EBV LMP1 NFkB)
CN(C)S(=O)(=O)c1ccc(NC(=O)CSc2ncnc3ccccc23)cc1	none
COC(=O)C(C)(C)c1cccnc1C#N	none
COC1=CC(=O)C=C(OC)C1(O)CC(C)=O	none
COc1cccc(NC(=O)c2cc(-c3ccco3)nc3ccccc23)c1	none
CCn1c(SCC(=O)Nc2nc(-c3ccccc3)cs2)nnc1-c1ccccc1	TWEAK-Fn14 inh 54
Cc1cc(C(=O)N/N=C/c2ccc(Cl)c([N+](=O)[O-])c2)c(C)n1-c1ccc(F)cc1	Peg3 promoter 105, MITF TRPM1 inh 63, TWEAK-Fn14 inh 63
c1ccc(-c2noc(-c3ccno3)n2)nc1	none
CCN1CCN(C(CCc2ccccc2)C(=O)NC2CCCCC2)CC1 (centres undefined)	none (no result: MITF TRPM1 inh, EBV LMP1 NFkB)
COc1cc(NC(=O)CSc2nnc(-c3cc(C)on3)o2)cc(OC)c1	none
COc1ccc(CNc2nc3ccccc3n2CCN2CCCCC2)cc1	none
COCCCNc1nc2cc(OC)c(OC)cc2c2nc(-c3ccccc3)nn12	Peg3 promoter 54
CC(=O)N(C(C)=O)c1ncc2c([nH]c3ccccc32)c1C#N	TROY NFkB inh 54, TWEAK-Fn14 inh 55
Cc1ccc(S(=O)(=O)Cc2ccc(C(=O)NCCCN3CCN(C)CC3)o2)cc1	TROY NFkB inh 75.8, TWEAK-Fn14 inh 84.4
Cc1cccc(-c2nc(CSc3nc4c(c(=O)[nH]3)CCC4)c(C)o2)c1	TROY NFkB inh 51.5
CCc1ccccc1NC(=S)Nn1cnnc1	none
CN(Cc1ccccc1N1CCCC1)C(=O)c1cc2cc(Cl)ccc2o1	none
COCCNc1nc(Nc2ccccc2Cl)c2sccc2n1	none (no result: MITF TRPM1 inh, EBV LMP1 NFkB)
O=c1c2ccccc2c(C=Nc2ccccc2O)c(O)n1-c1nccs1	Shn3 inh set2 87
CCCc1cnc(Nc2nc(C(N)Cc3ccc(OC)cc3)cs2)nc1 (centres undefined)	Peg3 promoter 100 (no result: MITF TRPM1 inh, EBV LMP1 NFkB)
Cc1cc(OCC(=O)OCC(=O)c2c(N)n(C)c(=O)n(C)c2=O)ccc1Cl	TWEAK-Fn14 inh 86.1
CCC(=O)N1CCc2cc(S(=O)(=O)CCC(=O)NCc3ccco3)ccc21	TWEAK-Fn14 inh 101
CC1(C(=O)NCc2ccccc2)CCC(=O)N1CCc1c[nH]c2ccccc12 (centres undefined)	none (no result: MITF TRPM1 inh, EBV LMP1 NFkB)
OCCN1CCOCCOc2ccccc2OCCOCC1	none
OC(CNCCc1ccc(C(F)(F)F)cc1)COc1ccc2ccccc2c1 (centres undefined)	Peg3 promoter 101
COC(=O)c1ccc(CN2CCCC(CCC(=O)NCc3ccc(C)o3)C2)cc1 (centres undefined)	none
O=C(COc1ccc(Cl)cc1Cl)NC(=O)NC1CCCC1	none
Cc1cc(OC(=O)c2cc(Cl)ccc2Cl)c([N+](=O)[O-])c(=O)[nH]1	none
O=C(CSCC(=O)N1CCN(c2ccccc2)CC1)Nc1nc(-c2ccc(Cl)s2)cs1	TWEAK-Fn14 inh 72 (no result: MITF TRPM1 inh)
CC(=O)c1cccc(OCC(O)CNCCc2ccc(Cl)cc2)c1 (centres undefined)	none
COCCCN(C(=O)C(C)Oc1ccc(Br)cc1)c1c(N)n(Cc2ccccc2)c(=O)[nH]c1=O (centres undefined)	none
CN(Cc1ccccc1)C(=O)c1ccc(Nc2nc(C(N)COCc3ccccc3)cs2)nc1 (centres undefined)	none (no result: MITF TRPM1 inh, EBV LMP1 NFkB)
CC(=O)c1c(C)[nH]c(C(=O)Nc2cccc(C)n2)c1C	TWEAK-Fn14 inh 52.7
CCN(CC)c1ccc(C2NC(=O)c3ccccc3N2)cc1 (centres undefined)	EBV LMP1 NFkB 43, TROY NFkB inh 77, TWEAK-Fn14 inh 95
